This passage reports Potency results from PubChem BioAssay (Tox21).

Where “and” joins values, the source holds several entries; their conditions need not be identical. Equal values may be shown once. Inconclusive results are not listed. Where a call stands in place of a potency, no number is given. Some structures have more than one record in an assay (separate samples or runs), and their calls can disagree. Calls of active or inactive are those of the source. Unless noted, calls follow the shape of the full dose curve.

Progesterone receptor (Homo sapiens), sequence (P06401 whole entry, looked up): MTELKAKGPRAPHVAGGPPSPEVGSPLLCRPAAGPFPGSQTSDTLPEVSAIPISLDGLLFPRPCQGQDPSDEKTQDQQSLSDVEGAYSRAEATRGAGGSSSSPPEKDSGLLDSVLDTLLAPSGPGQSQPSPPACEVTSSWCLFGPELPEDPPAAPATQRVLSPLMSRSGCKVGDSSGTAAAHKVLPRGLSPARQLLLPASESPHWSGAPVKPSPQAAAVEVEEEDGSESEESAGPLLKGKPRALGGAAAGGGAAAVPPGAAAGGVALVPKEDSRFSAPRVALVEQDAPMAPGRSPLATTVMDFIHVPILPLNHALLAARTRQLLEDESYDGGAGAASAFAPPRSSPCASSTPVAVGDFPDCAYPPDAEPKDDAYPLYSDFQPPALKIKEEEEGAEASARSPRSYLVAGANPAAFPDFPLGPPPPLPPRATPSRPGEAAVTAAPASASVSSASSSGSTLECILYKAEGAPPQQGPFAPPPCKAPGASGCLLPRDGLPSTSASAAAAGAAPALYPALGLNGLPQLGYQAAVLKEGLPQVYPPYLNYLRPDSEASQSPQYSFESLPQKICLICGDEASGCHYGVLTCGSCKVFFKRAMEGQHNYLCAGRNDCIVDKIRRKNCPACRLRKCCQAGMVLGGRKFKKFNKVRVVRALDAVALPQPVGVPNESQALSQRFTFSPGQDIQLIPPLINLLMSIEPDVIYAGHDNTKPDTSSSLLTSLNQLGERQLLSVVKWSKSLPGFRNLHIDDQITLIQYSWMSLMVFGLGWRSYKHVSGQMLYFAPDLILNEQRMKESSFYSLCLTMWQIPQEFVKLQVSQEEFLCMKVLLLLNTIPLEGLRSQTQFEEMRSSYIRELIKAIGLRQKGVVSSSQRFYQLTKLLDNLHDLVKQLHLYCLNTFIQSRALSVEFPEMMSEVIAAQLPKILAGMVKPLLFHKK

One assay has as its target Progesterone receptor (Homo sapiens) (UniProt P06401). In words: qHTS assay to identify small molecule agonists of the progesterone receptor (PR) signaling pathway (AID 1346784). Also: nearly all actives have a fitted effect of over 30% in size. To be noted: PR-UAS-bla HEK293T, beta-lactamase FRET ratio, 16 h; series mostly up to 92.4 µM. The essentials:
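Seed PR-UAS-bla HEK 293T cells (2% charcoal-stripped FBS), incubate 6 hr at 37C; add compounds in DMSO, 16 hr at 37C; add LiveBLAzer B/G substrate, 2 hr RT; read fluorescence intensity.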
Background: qHTS replaces the single test concentration by a dilution series.
`Cc1cccnc1`: the Potency entry was “inactive”.

Turning to `CCCCCCCCCCCCc1ccccc1`, the Potency entry is “inactive”.

With `CN(C)CCCN`, the Potency result is “inactive”.

On to `c1ccc2scnc2c1`, for which the Potency result is “inactive”.

For `OCC(CO)(CBr)CBr`, the Potency result was “inactive”.

Consider `CCCCCCCCCC`, for which the Potency result is “inactive”.

On to `CC1=C(C)S(=O)(=O)CCS1(=O)=O`, for which the Potency result is “inactive”.

For `O=c1[nH]nnc2ccccc12`, the Potency entry was “inactive”.

On to `O=S1(=O)CC=CC1`, for which the Potency result is “inactive”.

As to `CC1CCC(C(C)C)C(O)C1` (stereo not given), the Potency result is “inactive”.

With `CCC(O)OC(O)CC` (stereo not given), the Potency result is “inactive”.

For the molecule `CCN(CC)c1ccc(C(=O)c2ccccc2C(=O)O)c(O)c1`, the Potency result is “inactive”.

Turning to `Cc1cccc(O)c1`, the Potency entry was “inactive”.

`O=S(=O)(O)c1ccc2ccccc2c1`: the Potency result was “inactive”.

For the molecule `CCCCCCCCCCCCOCCO`, the Potency entry is “inactive”.

As to `Fc1ccc(Br)cc1`, the Potency entry was “inactive”.

Turning to `O=C(O)c1cc(C(=O)O)cc(S(=O)(=O)O)c1`, the Potency result is “inactive”.

`O=C(O)c1ccc(C(=O)O)cc1`: the Potency result was “inactive”.

`c1ccc2c(c1)ccc1ccccc12`: the Potency entry was “inactive”.

With `CCCCCOC(C)=O`, the Potency entry was “inactive”.

As to `CCCC(C)=O`, the Potency entry was “inactive”.

`Oc1cccc2ccccc12`: the Potency result was “inactive”.

Take `C=C(C)C(=O)OCCOCCOCCOC(=O)C(=C)C`: the Potency result was “inactive”.

As to `CCCCC(CC)COC(=O)CS` (stereo not given), the Potency entry was “inactive”.

For `CN(C)CCC(c1ccc(Cl)cc1)c1ccccn1` (stereo not given), the Potency result is “inactive”.

Turning to `CC(C)(N)CO`, the Potency entry is “inactive”.

Consider `Nc1ccccc1[N+](=O)[O-]`, for which the Potency entry was “inactive”.

Regarding `CCc1cccc(C)c1N`, the Potency result was “inactive”.

Consider `O=C(Oc1ccccc1)c1ccccc1`, for which the Potency result is “inactive”.

With `CCCCC(CC)COC(=O)CCCCC(=O)OCC(CC)CCCC` (stereo not given), the Potency result is “inactive”.

Take `C=C(C)C(=O)O[C@H]1C[C@@H]2CC[C@@]1(C)C2(C)C`: the Potency result was “inactive”.

As to `O=C(O)CCCCCCCCCCC(=O)O`, the Potency result was “inactive”.

Consider `Cc1cc(C)c(C)cc1C`, for which the Potency entry was “inactive”.

In the case of `O=C(CC(C(=O)OC1CCCCC1)S(=O)(=O)O)OC1CCCCC1` (stereo not given), the Potency entry was “inactive”.

Take `CCCCCCOCCO`: the Potency result is “inactive”.

Turning to `Cc1occc(=O)c1O`, the Potency entry was “inactive”.

With `CC(=O)c1ccccc1`, the Potency result is “inactive”.

As to `CCCCCC/C(C=O)=C\c1ccccc1`, the Potency entry was “inactive”.

For another assay the target is unchanged. In words: qHTS assay to identify small molecule antagonists of the progesterone receptor (PR) signaling pathway (AID 1346795; active = well fitted inhibition curve with a large enough effect in the signal ratio in the repeat runs, not every such curve was filed as active; the % refers to the signal ratio; also: potency is read from the fitted curve at half-maximal effect). To be noted: PR-UAS-bla HEK293T, beta-lactamase FRET ratio, 16 h; series mostly up to 92.4 µM. The essentials:
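Screening used a GripTite HEK293T line with PR-responsive UAS-beta-lactamase. Cells were challenged with compound in the presence of 1 nM R5020 final for 16 hr at 37C; B/G FRET substrate, 2 hr room temperature, fluorescence.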
Take `Cc1cccnc1`: the Potency result was “inactive”.

In the case of `CCCCCCCCCCCCc1ccccc1`, the Potency result is “inactive”.

As for `CN(C)CCCN`, the Potency entry is “inactive”.

On to `c1ccc2scnc2c1`, for which the Potency result is “inactive”.

For the molecule `OCC(CO)(CBr)CBr`, the Potency result was “inactive”.

For `CCCCCCCCCC`, the Potency result was “inactive”.

In the case of `CC1=C(C)S(=O)(=O)CCS1(=O)=O`, the Potency entry is “inactive”.

Take `O=c1[nH]nnc2ccccc12`: the Potency result is “inactive”.

As for `O=S1(=O)CC=CC1`, the Potency result was “inactive”.

On to `CC1CCC(C(C)C)C(O)C1` (stereo not given), for which the Potency entry is “inactive”.

Regarding `CCC(O)OC(O)CC` (stereo not given), the Potency entry is “inactive”.

With `CCN(CC)c1ccc(C(=O)c2ccccc2C(=O)O)c(O)c1`, the Potency entry is “inactive”.

As for `Cc1cccc(O)c1`, the Potency entry is “inactive”.

With `O=S(=O)(O)c1ccc2ccccc2c1`, the Potency result was “inactive”.

Turning to `Fc1ccc(Br)cc1`, the Potency result was “inactive”.

In the case of `O=C(O)c1cc(C(=O)O)cc(S(=O)(=O)O)c1`, the Potency result was “inactive”.

As for `O=C(O)c1ccc(C(=O)O)cc1`, the Potency result was “inactive”.

On to `c1ccc2c(c1)ccc1ccccc12`, for which the Potency result is “inactive”.

Regarding `CCCC(C)=O`, the Potency result was “inactive”.

Take `Oc1cccc2ccccc12`: the Potency is 28 µM (active) and 43.3 µM (active).

Consider `C=C(C)C(=O)OCCOCCOCCOC(=O)C(=C)C`, for which the Potency result is “inactive”.

In the case of `CCCCC(CC)COC(=O)CS` (stereo not given), the Potency result is “inactive”.

Consider `CN(C)CCC(c1ccc(Cl)cc1)c1ccccn1` (stereo not given), for which the Potency entry was “inactive”.

As for `CC(C)(N)CO`, the Potency result was “inactive”.

Take `Nc1ccccc1[N+](=O)[O-]`: the Potency entry was “inactive”.

Consider `CCc1cccc(C)c1N`, for which the Potency result was “inactive”.

Turning to `O=C(Oc1ccccc1)c1ccccc1`, the Potency result was “inactive”.

Consider `CCCCC(CC)COC(=O)CCCCC(=O)OCC(CC)CCCC` (stereo not given), for which the Potency result was “inactive”.

Regarding `C=C(C)C(=O)O[C@H]1C[C@@H]2CC[C@@]1(C)C2(C)C`, the Potency was 2.71 µM (active) and inactive.

Take `O=C(O)CCCCCCCCCCC(=O)O`: the Potency entry is “inactive”.

For the molecule `Cc1cc(C)c(C)cc1C`, the Potency entry was “inactive”.

For the molecule `O=C(CC(C(=O)OC1CCCCC1)S(=O)(=O)O)OC1CCCCC1` (stereo not given), the Potency entry is “inactive”.

For `CCCCCCOCCO`, the Potency result is “inactive”.

For the molecule `Cc1occc(=O)c1O`, the Potency entry is “inactive”.

For the molecule `CC(=O)c1ccccc1`, the Potency result was “inactive”.

As to `CCCCCC/C(C=O)=C\c1ccccc1`, the Potency entry was “inactive”.

Test system in a further assay: not listed separately
Description: qHTS assay to identify small molecule antagonists of the progesterone receptor (PR) signaling pathway - cell viability counter screen (AID 1346798; active = well fitted cell-killing curve with a large enough effect in the repeat runs; also: nearly all actives have a fitted effect of over 50% in size; also: potency is read from the fitted curve at half-maximal effect). To be noted: PR-UAS-bla HEK293T viability, CellTiter-Glo luminescence, 16 h; series mostly up to 92.4 µM. The method, boiled down:
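Measures cytotoxicity in parallel with the PR antagonist reporter read: HEK293T PR-UAS-bla cells get compound and R5020 for 16 hr, and remaining viable cells are quantified by CellTiter-Glo luminescence.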
On to `Cc1cccnc1`, for which the Potency entry is “inactive”.

For `CCCCCCCCCCCCc1ccccc1`, the Potency result is “inactive”.

Consider `CN(C)CCCN`, for which the Potency entry is “inactive”.

On to `c1ccc2scnc2c1`, for which the Potency result is “inactive”.

For the molecule `OCC(CO)(CBr)CBr`, the Potency result is “inactive”.

As for `CCCCCCCCCC`, the Potency entry was “inactive”.

Regarding `O=c1[nH]nnc2ccccc12`, the Potency result is “inactive”.

On to `COS(C)(=O)=O`, for which the Potency result was “inactive”.

As for `O=S1(=O)CC=CC1`, the Potency entry was “inactive”.

For `CC1CCC(C(C)C)C(O)C1` (stereo not given), the Potency entry was “inactive”.

Regarding `CCC(O)OC(O)CC` (stereo not given), the Potency entry is “inactive”.

Take `CCN(CC)c1ccc(C(=O)c2ccccc2C(=O)O)c(O)c1`: the Potency entry was “inactive”.

For `Cc1cccc(O)c1`, the Potency result is “inactive”.

With `O=S(=O)(O)c1ccc2ccccc2c1`, the Potency entry was “inactive”.

Regarding `Fc1ccc(Br)cc1`, the Potency result is “inactive”.

As to `O=C(O)c1cc(C(=O)O)cc(S(=O)(=O)O)c1`, the Potency entry was “inactive”.

Turning to `O=C(O)c1ccc(C(=O)O)cc1`, the Potency result is “inactive”.

Regarding `c1ccc2c(c1)ccc1ccccc12`, the Potency result is “inactive”.

As to `CCCCCOC(C)=O`, the Potency entry is “inactive”.

Regarding `CCCC(C)=O`, the Potency result was “inactive”.

As for `Oc1cccc2ccccc12`, the Potency result is “inactive”.

Take `C=C(C)C(=O)OCCOCCOCCOC(=O)C(=C)C`: the Potency entry was “inactive”.

As to `CCCCC(CC)COC(=O)CS` (stereo not given), the Potency result was “inactive”.

`CN(C)CCC(c1ccc(Cl)cc1)c1ccccn1` (stereo not given): the Potency is 54.6 µM (active).

In the case of `CC(C)(N)CO`, the Potency result was “inactive”.

Take `Nc1ccccc1[N+](=O)[O-]`: the Potency entry was “inactive”.

For the molecule `CCc1cccc(C)c1N`, the Potency result was “inactive”.

As to `O=C(Oc1ccccc1)c1ccccc1`, the Potency result was “inactive”.

On to `CCCCC(CC)COC(=O)CCCCC(=O)OCC(CC)CCCC` (stereo not given), for which the Potency entry is “inactive”.

For the molecule `O=C(O)CCCCCCCCCCC(=O)O`, the Potency entry was “inactive”.

For `Cc1cc(C)c(C)cc1C`, the Potency entry was “inactive”.

Regarding `O=C(CC(C(=O)OC1CCCCC1)S(=O)(=O)O)OC1CCCCC1` (stereo not given), the Potency entry is “inactive”.

`CCCCCCOCCO`: the Potency result is “inactive”.

Turning to `Cc1occc(=O)c1O`, the Potency entry was “inactive”.

Regarding `CC(=O)c1ccccc1`, the Potency result is “inactive”.

In the case of `CCCCCC/C(C=O)=C\c1ccccc1`, the Potency result was “inactive”.
